This is a sample that favours compounds with a hit; in the whole collection about 2.4% have one here.
D2 PAM-1 – potentiates the human D2 dopamine receptor allosterically. P14416. AID 624464. DiscoveRx D2 beta-arrestin cells, luminescence, 90 min; 100% = 57 uM dopamine signal. 360,000 compounds, 0.23% hits. potentiation, % (no concentration beside the values); in the data active = potentiation above about 50%
Target sequence (P14416 whole entry, looked up): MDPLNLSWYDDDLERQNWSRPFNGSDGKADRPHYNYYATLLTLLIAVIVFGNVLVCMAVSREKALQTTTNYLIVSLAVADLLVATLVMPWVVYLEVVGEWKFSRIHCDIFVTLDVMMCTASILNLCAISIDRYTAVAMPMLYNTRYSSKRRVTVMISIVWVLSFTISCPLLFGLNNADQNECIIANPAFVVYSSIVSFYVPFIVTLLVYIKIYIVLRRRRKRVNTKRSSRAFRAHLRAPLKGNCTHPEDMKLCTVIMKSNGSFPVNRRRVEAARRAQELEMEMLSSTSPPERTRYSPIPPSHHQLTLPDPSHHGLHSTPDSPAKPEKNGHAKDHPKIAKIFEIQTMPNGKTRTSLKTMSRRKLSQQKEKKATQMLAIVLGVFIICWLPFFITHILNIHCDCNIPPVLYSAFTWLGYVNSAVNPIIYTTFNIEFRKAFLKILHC
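D2 cells co-treated with compound plus 50 nM dopamine (EC20) for 90 min at 37 deg C to detect potentiation. Beta-arrestin recruitment was read as enzyme-fragment luminescence after 1 h at ambient temperature. Full response was set by 57 uM dopamine.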
D2 antagonist – antagonizes the human D2 dopamine receptor | P14416 | HEK293 TREx D2 cells, calcium flux, dopamine EC80 | inhibition, % at 10 µM | 340,000 compounds, 2% hits | AID 485344; in the data active = inhibition above about 30%; inactive = below that, where a call was filed
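Calcium flux kinetic readout in an inducible HEK293 TREx D2 line plated overnight at 30 C. After 180 s compound exposure, an EC80 dopamine challenge follows with another 180 s kinetic read to detect antagonism.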
D2 ag-1 – agonists of human D2 dopamine receptor (beta-arrestin). DiscoveRx PathHunter D2 beta-arrestin, luminescence, 90 min; 100% = 57 uM dopamine signal. P14416. 360,000 compounds, 0.084% hits. activation, % (no concentration beside the values); in the data active = activation above about 40%
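Agonist mode: compounds alone added to overnight-plated D2 PathHunter cells for 90 min at 37 C, with 57 uM final dopamine (EC100) defining full response. Beta-arrestin recruitment detected by chemiluminescent reagent, read after 1 h at ambient temperature.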
D2 PAM-2 – positive allosteric modulators of human D2 dopamine receptor; P14416; HEK293 T-REx D2, calcium flux, EC20 dopamine potentiation; potentiation, % at 10 µM; 340,000 compounds, 0.34% hits; AID 485347;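 active = potentiation over 3 SD above the plate norm, cut at about 30% in these data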
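Using a no-wash calcium dye in inducible, force-coupled HEK293 Trex cells expressing D2, we tracked fluorescence each second for 180 s after compound, then for 180 s after EC20 dopamine to detect augmented signalling.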
D2 ag-2 – activates the human D2 dopamine receptor; HEK293 T-REx D2 cells, calcium flux agonist mode; 340,000 compounds, 0.53% hits; AID 485358; P14416; activation, % at 2 µM;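 active = activation over 3 SD above normal in the single-dose calcium agonist read, cut at about 30% in these data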
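Agonism is scored from calcium flux in a force-coupled, inducible HEK293 cell line expressing D2, read kinetically for 180 s after compound addition against dopamine controls.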
Large screens that a line does not name were inactive.

Cc1ccc2[nH]c(C)c(/C=N/Nc3nc4ccccc4s3)c2c1	D2 PAM-1 58
CC(=O)c1cccc(NC(=S)N2CCN(c3ccccn3)CC2)c1	D2 ag-2 39.9
CCn1c(C)c(C)c2cc(C(=O)NCC(C)c3ccccc3)ccc21 (stereo not given)	none (no result: D2 PAM-1, D2 antagonist, D2 ag-1)
c1ccc(COc2cccc(CN3CCCCC3)c2)cc1	none (no result: D2 antagonist, D2 ag-2)
O=c1cc(-c2ccc(O)cc2)oc2ccc(O)cc12	D2 antagonist 37.4
CCc1ccc(CN(Cc2ccco2)c2cnc(S(C)(=O)=O)nc2C(=O)Nc2ccccc2Cl)cc1	none (no result: D2 PAM-1, D2 antagonist, D2 ag-1, D2 ag-2)
O=C(O)c1ccccc1NS(=O)(=O)c1ccc2ccccc2c1	D2 PAM-2 32.1
Cc1ccc(N2C(=O)c3ccccc3NC2C(C)Cc2ccc3c(c2)OCO3)cc1 (stereo not given)	D2 antagonist 33.7
CCN(CC)CC#CCC(O)(c1ccccc1)c1ccc(Br)cc1 (stereo not given)	D2 antagonist 34.5
COc1ccccc1N1CCN(C(=O)CSc2nnnn2C2CC2)CC1	none
CCOC(=O)C(=CNc1ccc(OC)cc1[N+](=O)[O-])C(=O)OCC	D2 antagonist 31
CCN1CCN(C(=O)c2cc3c(s2)-c2ccccc2S(=O)(=O)C3)CC1	D2 antagonist 45
COc1ccc(S(=O)(=O)n2nc(-c3cc(OC)c(OC)c(OC)c3)cc2N)cc1OC	none
Cc1ccsc1C=Nc1ccc(O)cc1	D2 PAM-1 75, D2 ag-1 inconclusive
COc1ccc(-c2cc(C(=O)NCCc3ccc(OC)c(OC)c3)c3c(-c4ccc(F)cc4)[nH]nc3n2)cc1	none (no result: D2 PAM-1, D2 antagonist, D2 ag-1, D2 ag-2)
COc1ccccc1-c1csc(C(O)(c2ccccc2)C(F)(F)F)n1 (stereo not given)	none (no result: D2 antagonist, D2 PAM-2, D2 ag-2)
Nc1ccc(C(=O)OCc2nc3ccccc3s2)cc1	none (no result: D2 antagonist, D2 PAM-2, D2 ag-2)
COc1ccc(/C=C/C(=O)Nc2ccccc2C(=O)N2CCCC2)cc1	none
O=C1Nc2c(c(=O)[nH]c(=O)n2-c2ccccc2)C1(NS(=O)(=O)c1ccc(Cl)cc1)C(F)(F)F (stereo not given)	none (no result: D2 PAM-1, D2 antagonist, D2 ag-1)
OCC1(Cc2ccccc2)CCN(C2CCN(c3ccccc3F)CC2)CC1	D2 antagonist 47
Nc1[nH]nc2ncc3cc4ccccc4nc3c12	D2 antagonist 59
COc1ccc(C(=O)Nc2cccc3c2CCCC3)cc1	none
O=C(COC(=O)CC1CC2CCC1C2)Nc1cc([N+](=O)[O-])ccc1F (stereo not given)	D2 PAM-2 32
COc1cc(C#N)ccc1OCC(=O)N1CCc2ccccc2C1	D2 PAM-2 38.2
N#Cc1c(N)n(C2OC(CO)C(O)C2O)c2ncnc(N)c12 (stereo not given)	none (no result: D2 antagonist, D2 PAM-2, D2 ag-2)
COc1cccc(NC(=O)Cn2c(=O)n(-c3ccccc3)c(=O)c3ccc(C(=O)NCc4ccc5c(c4)OCO5)cc32)c1	none (no result: D2 PAM-1, D2 antagonist, D2 ag-1)
Nc1ccc(-c2nc3ccc(-c4nc5ccccc5o4)cc3[nH]2)cc1	D2 PAM-1 65
COc1cccc(CNS(=O)(=O)c2ccc3c(c2)N(C)CCO3)c1	D2 antagonist 39
COc1ccc(OC)c(NC(=O)CCN2CCN(Cc3ccccc3)CC2)c1	D2 ag-2 36
COc1ccc(Cc2noc(CN(C)C3CC(C)(C)NC(C)(C)C3)n2)cc1OC	none
Cc1cccc(OCCOCCSc2ncccn2)c1	none
Cc1cc(C)cc(N=c2c([N+](=O)[O-])nn(-c3cccc(Cl)c3)n2O)c1	D2 PAM-1 97.4
CCOC(=O)c1noc2ncn(CC(=O)Nc3cccc(C(F)(F)F)c3)c(=O)c12	none (no result: D2 PAM-1, D2 antagonist, D2 ag-1)
COc1cc2c(cc1OC)n(CC(=O)c1ccc(C)cc1)c(=O)n1nc(CCn3nc(C)cc3C)nc21	none (no result: D2 PAM-1, D2 antagonist, D2 ag-1)
O=C(C1COc2ccccc2O1)N1CCN(c2ccc(C(F)(F)F)cn2)CC1 (stereo not given)	none (no result: D2 antagonist, D2 PAM-2, D2 ag-2)
Cc1nn(CCCC(=O)NCc2ccc(F)cc2)c(=O)c2c1sc1ccccc12	none (no result: D2 PAM-1, D2 antagonist, D2 ag-1)
COc1ccc(-c2cc(C(=O)Nc3ccccc3SC)no2)cc1	none (no result: D2 antagonist, D2 PAM-2, D2 ag-2)
COc1ccc(OCC(=O)OCC(=O)NCc2ccco2)cc1	none
Cc1onc(-c2ccccc2)c1C(=O)OCCOc1ccccc1F	D2 antagonist 37.6
Cc1cc(C)nc(N(C#N)Cc2ccccc2C)n1	D2 antagonist 50
COc1ccc(C(=O)NCCn2cc(SCc3cc(C)ccc3C)c3ccccc32)cc1	none (no result: D2 PAM-1, D2 antagonist, D2 ag-1)
CCc1ccc(CN(C(=O)c2ccc(OC)cc2)C2CCS(=O)(=O)C2)cc1 (stereo not given)	none (no result: D2 PAM-1, D2 antagonist, D2 ag-1)
CCOC(=O)N1CCN(Cc2ccc(O)c3ncccc23)CC1	none
CCOC(=O)c1cccc(NC(=O)CNS(=O)(=O)c2cccs2)c1	D2 PAM-2 44
CCOCCSc1c(C)cnc2c1c(=O)n(C)c(=O)n2C	none (no result: D2 PAM-1, D2 antagonist, D2 ag-1)
CCOc1cc(C=NN2CCCCCC2)ccc1O	D2 PAM-1 51.4 (no result: D2 antagonist, D2 PAM-2, D2 ag-2)
C=CCSc1nc(C)c(CC=C)c(=O)[nH]1	D2 PAM-2 34.9
CCN(CC(=O)NC(c1ccccc1)c1ccccc1)Cc1nc2ccccc2c(=O)[nH]1	D2 antagonist 32.4
COc1ccc(NC(=O)CSc2nc(-c3cccc(C)c3)[nH]c2-c2ccccc2)cc1OC	none (no result: D2 PAM-1, D2 antagonist, D2 ag-1)
COc1ccc(N(C(=O)c2ccccc2OC(C)=O)C(C)C2CC2)cc1 (stereo not given)	D2 antagonist 30
COc1ccc(S(=O)(=O)NCC(=O)N(CC(=O)NCc2ccco2)C2CCCC2)cc1	D2 antagonist 47
Cc1nc(-c2ccc(F)cc2)c(CC(=O)N2CCN(S(=O)(=O)c3cccc([N+](=O)[O-])c3)CC2)s1	D2 antagonist 33.8, D2 ag-1 inconclusive
C=CCn1c(CCNC(=O)c2cccs2)nnc1SCC(=O)Nc1cccc(C(C)=O)c1	D2 antagonist 34
CC(C)CN(CCNC(=O)c1cc(-c2cccs2)nc2ccccc12)CC(C)C	none (no result: D2 PAM-1, D2 antagonist, D2 ag-1)
CC1CCCCN1C(=O)c1cc(-c2ccc3c(c2)OCO3)on1 (stereo not given)	none
COc1ccccc1CN1CC(C(=O)NCCN(C)CCc2ccccc2)CCC1=O (stereo not given)	D2 ag-2 45.5
O=C(c1ccc([N+](=O)[O-])cc1)N1CCC(n2nnc3cc(F)ccc32)CC1	D2 PAM-2 33
COc1ccc(-c2cc3c(=O)n(CC(=O)NCc4ccc(Cl)cc4)ncn3n2)cc1	none
COc1cc2c(c(O)c1OC)C(=O)C(OC)CCC2 (stereo not given)	D2 antagonist 32.0
CCOc1cc(CNc2ccc(N3CCN(C(C)=O)CC3)cc2)cc(Br)c1OC	D2 PAM-1 74.3
O=c1c2oc3ccccc3c2n(Cc2cccc(F)c2)c(=O)n1Cc1ccc2c(c1)OCO2	none (no result: D2 PAM-1, D2 antagonist, D2 ag-1)
COc1ccc(-c2oc3ccccc3c(=O)c2OC(=O)c2ccc(C)cc2)cc1	D2 PAM-2 30.9
CC(C)Cc1nnc(NC(=O)CCC(=O)Nc2ccc(Cl)cc2)s1	none
CC(=O)N1c2ccc(S(=O)(=O)NCC3CCC(C(=O)NCCC(C)C)CC3)cc2CC1C (stereo not given)	none (no result: D2 PAM-1, D2 antagonist, D2 ag-1, D2 ag-2)
COc1ccc(N2CCN(C(=O)c3ccc(NS(=O)(=O)c4cccc(F)c4)cc3)CC2)cc1	D2 PAM-2 34
